# Measurements: PubChem BioAssay AID1508622 (National Center for Advancing Translational Sciences (NCATS), 2021)
# Active and inactive are the calls of the source. Entries that show only a call come without a potency. Calls come from the whole dose curve; as a rule, active = well fitted activation curve with a large enough effect; inconclusive = small, poorly fitted or top-dose-only effect; inactive = no such curve, though single readings can be large or run the other way.
# Assay: Confirmatory qHTS for Identification of Small Molecule Activators of Huntingtin-Antisense Promoter Activity
# Details: HEK293 HTT-AS promoter firefly luciferase reporter, 24 h; series mostly up to 57.5 µM
# Method in brief: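 Plated reporter HEK293 cells (24 h) received library compounds at up to 57.5 uM final or 50 uM PTC124, incubated 24 h at 37C; firefly luciferase luminescence was then recorded with Dual-Glo reagent.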
# Potency is the fitted concentration of half-maximal effect.
row,Compound,Potency
1,Cc1cccc(N2CCN(S(=O)(=O)c3ccc4c(c3)CCCN4C(=O)C3CCC3)CC2)c1C,inactive
2,O=C(Nc1nc2cccc(-c3ccc(CN4CCS(=O)(=O)CC4)cc3)n2n1)C1CC1,8.49 µM (active)
3,CCc1ccc(NC(=O)C2CCCN(S(=O)(=O)c3cccc4nsnc34)C2)cc1 (stereo unspecified),inactive
4,CCOC(=O)C1CCN(C(=O)Cn2c(-c3cccs3)cc3cc(Cl)ccc32)CC1,inactive
5,COc1ccc(NC(=O)C(=O)NCC(c2cccnc2)N2CCc3ccccc3C2)cc1 (stereo unspecified),inactive
6,COc1cccc(N2CCN(C(=O)c3cccc(-n4c(C)nc5cccnc54)c3)CC2)c1,inactive
